Records with an inconclusive call do not appear. Activity calls are given as the source filed them. The call rests on the fitted dose curve; in most records, active means well fitted inhibition curve with a large enough effect; inconclusive means small, poorly fitted or top-dose-only effect; inactive means flat fitted curve, though single readings scatter.

In the assay the target is Luciferin 4-monooxygenase (Photinus pyralis) (UniProt P08659). The assay can be described thus: FLuc inhibitory activity for the follow-up compounds in a biochemical assay with 1mM ATP. The following applies: purified P. pyralis luciferase, luminescence; series mostly up to 57.5 µM. From the text: NCGC Assay Overview: Firefly (Photinus pyralis) luciferase is one of the most commonly used transcriptional reporters. It is considered one of the more dynamically responsive reporters - that is, responsive to changes in reporter transcription - as it requires no post-translational modifications and is enzymatically active directly after protein synthesis (Wood, 1998). With no endogenous expression in mammalian cells and without the requirement of external excitation, it offers very little background signal, thus generally providing excellent signal to background for most assays. Previous profiling work to determine the prevalence of compounds that affect FLuc enzymatic activity (PubChem AID 411) identified that ~3% of the MLSMR library (then at ~72K) inhibited FLuc. […] Of the compounds identified in this profile that inhibited FLuc, 151 compounds were selected for further analysis, in an effort to better understand their mode of inhibiting FLuc. The assay described here was to determine the activity of the compounds in a FLuc assay that contained a KM concentration of D-luciferin and a high concentration (1mM) of ATP.
Sequence of Luciferin 4-monooxygenase (Photinus pyralis) (P08659 whole entry, looked up): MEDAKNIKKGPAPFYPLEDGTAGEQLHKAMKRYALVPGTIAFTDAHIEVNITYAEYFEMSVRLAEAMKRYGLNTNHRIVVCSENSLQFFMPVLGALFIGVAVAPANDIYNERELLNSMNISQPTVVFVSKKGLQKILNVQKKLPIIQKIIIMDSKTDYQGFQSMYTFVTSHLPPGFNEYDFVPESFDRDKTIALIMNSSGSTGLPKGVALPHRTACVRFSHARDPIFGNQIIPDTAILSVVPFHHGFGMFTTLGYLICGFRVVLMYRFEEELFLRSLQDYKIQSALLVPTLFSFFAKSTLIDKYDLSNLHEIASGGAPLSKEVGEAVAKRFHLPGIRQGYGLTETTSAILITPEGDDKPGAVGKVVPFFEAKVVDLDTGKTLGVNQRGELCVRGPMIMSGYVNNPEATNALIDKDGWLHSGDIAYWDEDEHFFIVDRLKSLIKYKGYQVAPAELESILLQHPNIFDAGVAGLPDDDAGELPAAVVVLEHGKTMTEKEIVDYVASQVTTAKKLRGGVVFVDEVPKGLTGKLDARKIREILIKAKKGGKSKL
NCGC Assay Protocol Summary: Reagents: 50mM Tris acetate, pH 7.5; 10mM Mg acetate; 10uM D-luciferin (Sigma #L9504); 1mM ATP; 0.01% Tween-20; 0.05% BSA; 10nM P. pyralis luciferase (Sigma #L9506) Control compounds used were two known firefly luciferase inhibitors (3-(5-(3-chlorophenyl)-1,2,4-oxadiazol-3-yl)benzoic acid and 5-(2-fluorophenyl)-3-phenyl-1,2,4-oxadiazole), and DMSO. Three microliters containing firefly luciferase substrates in buffer (final concentrations: 50mM Tris acetate, pH 7.5, 10mM Mg acetate, 0.01% Tween-20, 0.05% BSA, 10uM D-luciferin, 1mM ATP) are dispensed into each well of a Greiner white, solid-bottom 1536-well format plate using a flying reagent dispenser (FRD). These assay plates were then treated with 23nL of compound or DMSO using a Kalypsys pin tool, which allows for delivery of a 12-point intraplate titration of each compound to the assay plate (quantitative HTS), with a final compound concentrations ranging from approximately ~60uM to 0.3nM. One microliter of firefly luciferase in […] Tris-acetate buffer was then delivered by FRD to each well for a final enzyme concentration of 10nM. Luciferase activity was then measured using a ViewLux CCD imager (PerkinElmer), with an average exposure time of 2-30 seconds (2X binning, medium/high gain).
In the case of `O=C(Nc1ccccc1C(=O)O)c1cccc(C(=O)Nc2ccccc2C(=O)O)c1`, the Potency is 11600 nM (active).
For the molecule `COc1ccc(CC(=O)Nc2ccc(-c3nc4ccccc4s3)c(C)c2)cc1`, the Potency is 18300 nM (active).
`COc1ccc2nc(NC(=O)Cc3cccs3)sc2c1`: the Potency is 4110 nM (active).
In the case of `COc1ccc(-c2nc3ccccc3s2)cc1NC(=O)c1ccc(F)cc1`, the Potency result is “inactive”.
For `CCOc1ccc2nc(NC(=O)c3cccnc3)sc2c1`, the Potency was 2060 nM (active).
Under `CCOc1ccc2nc(NC(=O)c3ccccn3)sc2c1` stands 130 nM (active).
As for `COc1ccc(C(=O)Nc2ccccc2C(=O)Nc2ccccc2C(=O)O)cc1`, the Potency is 4610 nM (active).
`O=C(O)c1ccc(NC(=O)c2cccc(C(=O)Nc3ccc(C(=O)O)cc3)c2)cc1`: the Potency entry is “inactive”.
Consider `COc1cc(OC)cc(C(=O)Nc2ccccc2-c2nc3ccccc3s2)c1`, for which the Potency result was “inactive”.
Then `Nc1ccc(-c2nc3ccc(N)cc3s2)cc1`, with 103 nM (active).
On to `Cc1ccc(C(=O)Nc2cccc(C(=O)O)c2)cc1S(=O)(=O)N1CCCCC1`, for which the Potency was 291 nM (active).
With `COc1ccc2nc(NC(=O)C3CCN(S(=O)(=O)c4cccnc4)CC3)sc2c1`, the Potency entry was “inactive”.
Turning to `Oc1ccc(-c2nc3ccccc3s2)c(O)c1`, the Potency is 2590 nM (active).
Turning to `COc1cccc(OC)c1C(=O)Nc1cccc(C(=O)Nc2cccc(C(=O)O)c2)c1`, the Potency is 4610 nM (active).
As to `O=C(Nc1ccccc1-c1nc2ccccc2s1)c1cccnc1`, the Potency was 36600 nM (active).
As to `O=C(O)c1cccc(NC(=O)c2cccc(NC(=O)C3CCCO3)c2)c1` (stereo not given), the Potency was 4110 nM (active).
Then `Cc1ccc(C(=O)O/N=C(\N)c2ccccn2)c(Cl)c1`, with 4.6 nM (active); and `COc1ccc2nc(NC(=O)CCc3nc(-c4ccccc4F)no3)sc2c1`, with “inactive”.
With `O=C(Nc1ccccc1C(=O)O)c1cccc(NC(=O)c2ccc(Br)o2)c1`, the Potency is 32600 nM (active).
With `COc1cc(C(=O)Nc2cc(C)c(O)c(-c3nc4ccccc4s3)c2)cc(OC)c1OC`, the Potency result was “inactive”.
Under `c1ccc2sc(-c3ccc4c(c3)OCO4)nc2c1` stands 91.9 nM (active); under `COc1ccc(C(=O)Nc2ccccc2-c2nc3ccccc3s2)c(OC)c1`, “inactive”; under `C/C(=N\NC(=O)c1ccccc1NC(=O)c1ccc(Cl)cc1)c1ccncc1`, 146 nM (active).
Then `Nc1ccc(C(=O)Nc2ccccc2C(=O)O)cc1`, with 14600 nM (active); and `O=C(COC(=O)c1ccccc1[N+](=O)[O-])c1ccc2c(c1)OCO2`, with 4.6 nM (active); and `COc1ccccc1C(=O)Nc1ccc(C(=O)O)cc1`, with “inactive”.
Then `Nc1ccccc1C(=O)Nc1cccc(C(=O)O)c1`, with 3660 nM (active); and `O=C(Nc1ccccc1C(=O)O)c1ccc(NC(=O)C2CC2)cc1`, with 3660 nM (active); and `O=C(O)c1ccc(NC(=O)c2ccccc2NC(=O)c2ccccc2Cl)cc1`, with “inactive”.
On to `Nc1ccc(-c2nc3cc(N)ccc3s2)cc1`, for which the Potency was 259 nM (active).
With `NC(=O)Cc1ccc2sc(-c3ccccc3)nc2c1`, the Potency is 1160 nM (active).
Under `O=C(Nc1ccccc1C(=O)O)c1cccc(NC(=O)c2ccccc2Cl)c1` stands 20600 nM (active).
Under `CCCC(=O)Nc1nc2ccc(OCC)cc2s1` stands 3260 nM (active); under `Cc1ccc2nc(-c3ccc(NC(=O)CN4CCN(C(=O)c5ccco5)CC4)cc3)sc2c1`, 4110 nM (active).
With `Nc1ccc2nc(-c3ccc(O)cc3)sc2c1`, the Potency was 183 nM (active).
On to `O=C(O)c1ccc(NC(=O)c2ccccc2NC(=O)c2ccccc2Br)cc1`, for which the Potency result is “inactive”.
On to `Cc1ccc2sc(-c3ccc(N)cc3)nc2c1`, for which the Potency is 36.6 nM (active).
Consider `COc1ccc2nc(NC(=O)c3cnccn3)sc2c1`, for which the Potency was 517 nM (active).
With `CC(C)(C)C(=O)Nc1ccc(-c2nc3ccccc3s2)cc1`, the Potency was 25.9 nM (active).
As to `Cn1c(N/N=C/c2cc3ccccc3nc2Cl)nc2ccccc21`, the Potency was 14600 nM (active).

(Values after PubChem BioAssay AID602364 (National Center for Advancing Translational Sciences (NCATS), 2012).)
